# Reference: PubChem BioAssay AID2314 (National Center for Advancing Translational Sciences (NCATS), 2010)
# Values joined by “and” are separate entries in the source; they are usually repeats but may differ in a detail not shown here. Identical values can stand only once. The campaign covered roughly 300,000 compounds. About 37,000 (12%) were called active. Shown is part of a subset that was picked to be rich in actives. Unmarked numbers belong to inactive results. Cut-off read from the data, not from the text of the source: active = max response mostly above about 13% (no sharp cut-off); inactive = mostly below about 14%.
# Experiment: Cycloheximide Counterscreen for Small Molecule Inhibitors of Shiga Toxin; note: read at 38.3 µM for the half of the compounds with a filed dose; 0% is about no effect
# Conditions: cell reporter, cycloheximide protein synthesis inhibition counterscreen; hits give high values
row,SMILES,max response
1,Cc1ccc(-n2c(O)c(C=NCC3CCCO3)c(=O)[nH]c2=O)c(C)c1 (stereo not drawn),-0.95%
2,Cc1ccc(-c2cn(S(=O)(=O)c3cccc([N+](=O)[O-])c3)nc2N)cc1,-2.07%
3,Cc1cc(NC(=O)CCN2CCN(Cc3ccccc3)CC2)ccc1Br,-0.903%
4,CCOc1ccccc1Nc1ccc(C(=O)O)cc1[N+](=O)[O-],-4.22%
5,Cc1nccc(-c2ccc(-n3c(C)ccc3C)cc2)n1,1.97%
6,O=C(CSc1nc2ccccc2c(=O)[nH]1)Nc1nc(-c2ccc(Br)cc2)cs1,3.64%
7,O=C(CSc1ncccn1)N1CCCC1,-5.34%
8,Cc1cc(C)cc(C(=O)NC(=S)Nc2ccc3[nH]c(=O)[nH]c3c2)c1,-3.08%
9,CCO[C@H]1OC(C(=O)N2CCN(Cc3ccccc3)CC2)=C[C@@H](c2cn(C(C)=O)c3ccccc23)[C@@H]1CCCO,-1.61%
10,Cc1cc(=O)oc2c1ccc1ccccc12,0.801%
11,COc1ccc(C2C(C(=O)N3CCN(c4ccc(OC)cc4)CC3)c3ccccc3C(=O)N2C)cc1 (stereo not drawn),-3.17%
12,O=C(Nc1ccc(S(=O)(=O)N2CCCCC2)cc1)C1CC(=O)N(c2ccc(F)cc2)C1 (stereo not drawn),-1.91%
13,Cc1cccc(NC(=O)c2cc([N+](=O)[O-])ccc2N2CCN(C)CC2)c1,-4.47%
14,Cc1cc(NC(=O)CSc2nc3c(cc2C#N)CCCCC3)no1,14.6% (active)
15,CC(=O)Nc1ccc(NC(=O)c2ccc3c(c2)C(=O)N(c2ccccc2C)C3=O)cc1,-2.35%
16,O=C(Nc1ccccc1Cl)NC1(C(=O)N2CCOCC2)CCCCC1,-1.76%
17,Cc1ccccc1N1CCN(S(=O)(=O)c2ccc3ccccc3c2)CC1,-1.83%
18,O=C(O)c1ccc(/C=N/Nc2nc(N3CCCCC3)nc(N3CCCCC3)n2)cc1,-2.21%
19,CC1CCCC(NC(=O)c2cccc(N3CCCC3=O)c2)C1C (stereo not drawn),44.4% (active)
20,Cc1c(CN2CC[C@@H](N3CCN(c4ccccn4)CC3)[C@H](O)C2)[nH]c2ccc(F)cc12,1.28%

row,SMILES,max response
1,O=C1CC(C(F)(F)C(F)(F)C(F)(F)C(F)(F)F)=Nc2ccccc2N1,1.33%
2,CCCc1ccc(OCCNC(=O)c2ccccc2Br)cc1,16.2% (active)
3,CC(=O)c1ccc(NC(=O)CSC(=S)N2CCCC2)cc1,20.5% (active)
4,OCCC1CN(Cc2ccc(Oc3ncccn3)cc2)CCN1CCc1ccccc1 (stereo not drawn),14.5% (active)
5,CCN(CC)C(=O)CC(c1ccc2c(c1)OCO2)c1c(OC)cc(OC)c2c(-c3ccccc3)cc(=O)oc12 (stereo not drawn),7.27% and 12.1%
6,C[C@H](NC(=O)c1nc[nH]c1C(=O)NCC(=O)OC(C)(C)C)C(=O)OCc1ccccc1,-0.808%
7,CC(=O)Nc1cccc(-c2nc3ccccc3s2)c1C,23.7% (active)
8,CCOC(=O)c1ccc(NC(=O)c2cc(=O)[nH]c3ccccc23)cc1,-2%
9,COc1ccc(CNC(=O)CN(Cc2ccccc2Cl)C(=O)c2csnn2)cc1,-2.08%
10,O=C(NCCCn1ccnc1)C(=O)c1cn(CC(=O)N2CCCCCC2)c2ccccc12,10.1%
11,COc1cccc(-c2cc(C(=O)N3CCN(c4ccccc4OC)CC3)no2)c1,7.23%
12,COc1cc(C)c(C(C)C)cc1S(=O)(=O)n1ccnc1,0.42%
13,Cc1c(C(=O)N2CCCC2)c(S(=O)(=O)NCC(C)c2ccccc2)c(C)n1C (stereo not drawn),-6.59%
14,COC(=O)c1ccc(NC(=S)NN2CCOCC2)cc1,20.6% (active)
15,COc1ccc(Cl)cc1CSc1ncn[nH]1,1.38%
16,Nc1ccc(-c2nnc(-c3ccc(-c4ccccc4)cc3)o2)cc1,58% (active)
17,O=C(Cn1nc(CNc2ccc(Cl)cc2)[n+]2c1CCCCC2)c1ccc(Cl)cc1,11%
18,COc1ccccc1-c1nnc(SCC(=O)N2CC(C)CC(C)C2)o1 (stereo not drawn),1.31%
19,Cc1cccc(Oc2c([N+](=O)[O-])c(=O)n(C)c3ccccc23)c1,6.49%
20,COc1ccccc1CCNC(=O)C1CCN(C(=O)/C=C/c2ccccc2)CC1,14.7% (active)

row,SMILES,max response
1,CC(=O)NC(CC(=O)O)c1ccc(F)cc1 (stereo not drawn),-1.3%
2,Cc1cccc(NC(=O)Nc2cccc(Oc3c(F)c(F)c(F)c(F)c3F)c2)c1,7.92%
3,C=C(C)C1CC=C(C)/C(=N\NC(=O)CNc2ccccc2OC)C1 (stereo not drawn),-1.85%
4,CN(Cc1ccccc1)c1nc2c(c(=O)[nH]c(=O)n2C)n1CCSc1nc2ccccc2[nH]1,0.491%
5,CC(C(=O)Nc1ccc(O)c(C(=O)O)c1)N1C(=O)/C(=C/c2cccs2)SC1=S (stereo not drawn),-1.39%
6,CCOC(=O)c1cc(Sc2ccccc2N)cc(C(=O)OCC)n1,-2.14%
7,Cc1ccc(Nc2nc(Cl)c(C=O)s2)cc1,46% (active)
8,Cc1cc(C)c2nc(NC(=O)c3ccc4c(c3)OCO4)sc2c1,-3.86%
9,COc1ccc(OCC(=O)Nc2nnc(-c3ccco3)s2)cc1,-4.11%
10,Nc1[nH]c(=S)nc2nc(-c3ccccc3)c(-c3ccccc3)nc12,-2.36%
11,O=C1OCCN1C(=O)[C@H]1[C@H](c2ccc(Cl)cc2)C(c2cccc(Cl)c2)=NN1c1ccc(Br)cc1,1.68%
12,CCN(CC)C(=O)CN(c1cccc(OC)c1)S(=O)(=O)c1ccc(C)cc1,1.38%
13,C=Cc1ccc(C(=O)N2CCCC(CCC(=O)N3CCN(c4ccccn4)CC3)C2)cc1 (stereo not drawn),-3.56%
14,COC(=O)c1nc2n(n1)C(c1ccc([N+](=O)[O-])cc1)C(C(=O)Nc1ccc(Cl)cc1)=C(C)N2 (stereo not drawn),-2.4%
15,COc1ccc(-c2cc(C(=O)NCCCN3CCOCC3)no2)cc1,2.58%
16,CCN(C(=O)C1CCCN(c2nc(-c3ccc(OC)cc3)no2)C1)c1ccc(OC)cc1 (stereo not drawn),-1.83%
17,COc1ccc(CC(=O)Nc2ccc(C(=O)NC(C)(C)C)cc2)cc1,7.23%
18,O=C(C1CCCN(S(=O)(=O)c2ccc([N+](=O)[O-])cc2)C1)N1CCCCC1 (stereo not drawn),1.11%
